Data as given in PubChem BioAssay (NCI).
The panel holds about 83,000 compounds, 20% with a hit somewhere; the sample as a whole holds those more often.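 Testing used 96-well plates and a 48-hour single-concentration exposure. Example: -40 means 40% of the starting cells died.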 Calls of active or inactive are those of the source. The calls were made as follows: active = growth percent below 10; inactive = the rest.

Test system: SF-295 CNS
Assay: NCI-60 one-dose screen, 48 h (100 = growth as untreated, 0 = no growth, -100 = all killed)
Conditions: 10 µM unless noted

Compound | growth
Nc1ccc(S(=O)(=O)O)c2ccc(N=Nc3ccc(N=Nc4ccc(S(=O)(=O)O)cc4)c4ccccc34)c(O)c12 | 114% (inactive)
CSc1ccc(-c2n[nH]nc2-c2cc3ccccc3s2)cc1 | 49.9% (inactive)
COc1ccc(C(=O)COc2ccc(/C=C3\COc4ccc(OC)cc4C3=O)cc2)cc1 | 144% (inactive)
COc1cc(C=Nc2oc(-c3ccccc3)c(-c3ccccc3)c2C#N)cc(CN2CCCCC2)c1O | 102% (inactive)
O=C1CC[C@H](c2ccc(O)c3c2C(=O)[C@@H]2O[C@@H]2C3=O)c2cccc(O)c21 | 91.3% (inactive)
C#CC(F)(F)[C@]1(O)CC[C@H]2[C@@H]3CCC4=CC(=O)CCC4=C3[C@@H](c3ccc(C(C)=O)cc3)C[C@@]21C | 22.5% (inactive)
O=C(Cc1ccccc1Nc1c(Cl)cccc1Cl)NN1C(=O)/C(=C/c2ccc(Br)cc2)SC1=S | 101% (inactive)
Cc1nn(-c2cc(=O)[nH]c3ccccc23)c(N)c1C#N | 100% (inactive)
CCn1c(Cc2ccccc2Nc2c(Cl)cccc2Cl)nnc1SCC(=O)NN1C(=O)/C(=C/c2cc(OC)c(O)c(OC)c2)SC1=S | 23.5% (inactive)
Cc1cc(C)nc(SC2=C(Nc3cc(Cl)ccc3O)C(=O)N(Cc3ccccc3)C2=O)n1 | 112% [30 µM] (inactive)
CCN(CC)c1ccc(/C=N\NC(=O)/C=C/C=C/c2ccc3c(c2)OCO3)c(O)c1 | 41.7% (inactive)
N#Cc1cnn(-c2nc3c(Cl)cccc3s2)c1N | 82.3% (inactive)
COc1ccc(S(=O)(=O)N2CC3(COC3)C2)cc1NC(=O)c1[nH]c(C)c2c1CCCCC2=O | 52.8% (inactive)
Cn1cc(C(=O)c2nc(-c3c[nH]c4ccc(F)cc34)no2)c2cc(F)ccc21 | 98% (inactive)
O=C1C=C(OCC=C(Cl)Cl)C(=O)c2ccccc21 | 92.8% (inactive)
Cc1cc(C)nc(SC2=C(Nc3cccc(Cl)c3)C(=O)N(Cc3ccccc3)C2=O)n1 | -12.3% [30 µM] (active)
O=c1cc(CSc2nnc(-c3ccc(F)cc3)o2)c2ccc3ccccc3c2o1 | 89.5% (inactive)
CCCn1c(=O)[nH]c(N)c([C@H]2c3ccccc3Oc3[nH]c(=O)n(CCC)c(=O)c32)c1=O | 88.1% (inactive)

Compound | growth
O=C(CCN1C(=O)/C(=C/c2ccc(Cl)cc2)SC1=S)NCCCN1CCOCC1 | 95.2% (inactive)
Cc1nc2ccccc2n1C(=O)C[C@@H]1NC(=S)NC1=O | 98.4% (inactive)
O=C(N=Nc1c(O)[nH]c2ccc(Br)cc12)c1cc(-c2ccccc2)on1 | 97.1% (inactive)
C=C(C)C(=O)Nc1ccc(NC(C)C)cc1 | 147% (inactive)
CC(O)CN1CC(O)=C(c2nc3ccccc3s2)C1=N (stereo not given) | 129% (inactive)
O=c1c2c3c(sc2nc(N/N=C/c2cn(-c4ccccc4)nc2-c2ccc(Cl)cc2)n1Cc1ccccc1)CCCC3 | 62.2% (inactive)
COc1cccc(-c2nn(C(C)(C)C)cc2-c2ccnc(NCCCNS(=O)(=O)c3ccc(C)cc3)c2)c1 | 103% (inactive)
CSc1nc(Nc2cccc(NC(=O)CCl)c2)c(C#N)c(-c2cccc([N+](=O)[O-])c2)n1 | 95.4% (inactive)
CSc1nc(Nc2cccc(NC(=O)/C(C#N)=C/c3c(Cl)cccc3Cl)c2)c(C#N)c(-c2cccc([N+](=O)[O-])c2)n1 | 92% (inactive)
COc1ccc(-c2nc3ccc(-c4nc5ccc(N6CCN(c7ccccc7)CC6)cc5[nH]4)cc3[nH]2)cc1OC | 22.1% (inactive)
COc1ccc(CCNc2nc3c(c(=O)n(Cc4ccc(Br)cc4)c(=O)n3C)n2C)cc1OC | 89.1% (inactive)
C=CCSSc1ncnc2c1ncn2C1OC(CO)C(O)C1O (stereo not given) | 17.9% (inactive)
Cc1ccc(NC(=O)C2CCC(CN3CCN(C)CC3)CC2)cc1Nc1nccc(-c2cccnc2)n1 (stereo not given) | 101% (inactive)
COc1cc(/C=C/c2cc(O)c3cc(C(C)=O)c(=O)oc3c2)cc2c1O[C@]1(C)CC[C@@H](O)C(C)(C)[C@H]1C2 | -63.3% (active)
C=CC(=O)Nc1cccc(Nc2nc(SC)nc(-c3cccc([N+](=O)[O-])c3)c2C#N)c1 | 49.7% (inactive)
N#C/C(=C\c1ccc(-c2cc(C(F)(F)F)ccc2Cl)o1)c1nc(-c2ccco2)cs1 | 101% (inactive)
COCCNc1ccc2c3c(cccc13)C(=O)N(CCN(C)C)C2=O | 16.8% (inactive)
